Measurements published in PubChem BioAssay (NCI).
Compounds without any hit were thinned out: in the full panel of roughly 79,000, 15% have a hit. Values without a mark were called inactive. Activity calls are given as the source filed them. No stated cut-off is given here; in the data, active means growth inhibition above about 70%; inactive means the rest.

Assays:
[1] = NCI Yeast Anticancer Drug Screen. Data for the rad50 strain (AID 155);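 further: 0% = growth of vehicle-only cultures of the same strain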; details: S. cerevisiae rad50 strain growth inhibition; at 50.0 µM; stronger effect = higher value
Outline: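 Yeast carrying a defined DNA repair defect were exposed to test compounds, and growth was compared with vehicle-treated controls to give percent inhibition.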

[2] = NCI Yeast Anticancer Drug Screen. Data for the mec2-1 strain (AID 157); details: S. cerevisiae mec2-1 strain, at 50.0 µM, stronger effect = higher value
Outline: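 Using mec2-1 yeast: add compound, measure growth, express inhibition versus vehicle-treated cultures.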

[3] = NCI Yeast Anticancer Drug Screen. Data for the sgs1 mgt1 strain (AID 161);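 further: 0% = growth of cultures given vehicle only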; details: S. cerevisiae sgs1 mgt1 strain, at 50.0 µM, stronger effect = higher value
Outline: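 Percent growth inhibition was derived by comparing compound-exposed mutant yeast with vehicle-exposed cultures. The strain carries alterations in DNA damage repair.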

[4] = NCI Yeast Anticancer Drug Screen. Data for the cln2 rad14 strain (AID 165);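 further: 0% = growth equal to vehicle treated cultures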; details: S. cerevisiae cln2 rad14 strain, at 50.0 µM, stronger effect = higher value
Outline: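 Yeast strain cln2 rad14, bearing defects in cell cycle control and DNA repair, serves as the test system; values reflect growth inhibition compared with vehicle.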

[5] = NCI Yeast Anticancer Drug Screen. Data for the bub3 strain (AID 167); details: S. cerevisiae bub3 mutant strain, at 50.0 µM, stronger effect = higher value
Outline: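 Compounds were applied to a genetically altered yeast strain carrying a cell-cycle control defect. Growth inhibition was scored against vehicle-treated controls.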

[6] = NCI Yeast Anticancer Drug Screen. Data for the mlh1 rad18 strain (AID 175); details: S. cerevisiae mlh1 rad18 strain growth inhibition; at 50.0 µM; stronger effect = higher value
Outline: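 Steps: expose repair-defective yeast to compound; measure growth; express inhibition against vehicle-treated controls.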

SMILES	growth inhibition [1]	growth inhibition [2]	growth inhibition [3]	growth inhibition [4]	growth inhibition [5]	growth inhibition [6]
CCCC(=O)OCc1ccccc1	14.4%	11.9%	-6.9%	-15.8%	-5.15%	-7.85%
Cc1ccc(I)c(C)c1	-40%	-10%	-39.4%	-3.6%	-1.15%	-7.3%
CC1(C)CC(=O)C=C(NCCCCCCCCNC2=CC(=O)CC(C)(C)C2)C1	-0.25%	19.8%	5.7%	6.45%	5%	9.8%
CCCCCOCC(O)CNCCNCC(O)COCCCCC (stereo not drawn)	8%	0%	14.3%	-55.6%	-23.2%	0%
Cc1ccc(-n2nc3c(c(C#N)c2=O)-c2ccccc2C3=O)cc1	-27.6%	-4.4%	-31.8%	-38.5%	-2.7%	-14.3%
O=C1C(c2[nH]c3ccc(F)cc3c2O)=Nc2ccc(F)cc21	8.7%	10.9%	22.9%	9.4%	0%	19.1%
N[C@@H]1c2c(Br)sc(N3CCOCC3)c2C(=O)[C@@H]1O	10.8%	-10.4%	4.1%	-18.6%	5.4%	-31.6%
COC(=Nc1cccc2ccccc12)Nc1cccc2ccccc12	1.95%	-3.5%	-4.35%	7.95%	-2.3%	-2%
COC(=O)CCC(=O)Nc1cc(Cl)c(Cl)cc1Cl	-14.1%	8.15%	6.55%	1.15%	9.3%	-7.4%
O=C(O)C1C2C=CC(O2)C1C(=O)NCc1ccccn1 (stereo not drawn)	-3.5%	-26.5%	-7.3%	-22.6%	-37%	9.85%
COC(=O)c1cccc2cnccc12	2.2%	-5.7%	3.6%	-48%	7.65%	3.75%
C#CCOCC12C=CC(O1)C1C(=O)OCC12 (stereo not drawn)	-9.45%	9.65%	-12.8%	18.9%	21%	41.9%
CC1(C2=CCCCC2)CCC(=O)NC1=O (stereo not drawn)	-6.35%	10.6%	0.2%	35.2%	14.1%	28.8%
O=C(Nc1nc(C23CC4CC(CC(C4)C2)C3)cs1)c1cc2ccc(O)cc2oc1=O	0.7%	15.8%	3.55%	21.9%	0.2%	-16.6%
N=c1oc2ccccc2cc1-c1nc2ccccc2c(=O)[nH]1	-1.75%	-3.25%	4.5%	11.7%	-13.4%	17.3%
Clc1ccc(-n2cccc2)cc1	-4.75%	0.25%	10.7%	5.8%	-19.6%	-6.3%
Cc1ccc(NC(=O)C2C(=O)N(c3ccc(C)cc3)C(=O)/C2=N\NC(N)=S)cc1 (stereo not drawn)	-29.7%	-25.1%	-38%	-10.4%	-10%	-26.8%
CCCCCCSc1n[nH]c(=S)s1	-4.25%	9.55%	18.4%	24.6%	-5.2%	13.4%
COc1nc(C(=O)NNC(=O)c2nc(OC)c3ccccc3c2-c2ccccc2)c(-c2ccccc2)c2ccccc12	-6.9%	-5.8%	-19.2%	-8.7%	-17%	1.3%

SMILES	growth inhibition [1]	growth inhibition [2]	growth inhibition [3]	growth inhibition [4]	growth inhibition [5]	growth inhibition [6]
Nc1c(-c2nc3ccccc3[nH]2)sc(=S)n1-c1ccc(Cl)cc1	-11.6%	-30.7%	2.75%	8.9%	7.8%	-6.5%
CN(C)c1ncnc2c1ncn2CC(O)CN (stereo not drawn)	-7.9%	-8.65%	-15.8%	4.4%	5.4%	-17.2%
CCCCCC(Oc1ccc(Cl)cc1Cl)C(=O)O (stereo not drawn)	96.7% (active)	85.6% (active)	97.5% (active)	93% (active)	91.2% (active)	93.5% (active)
N#CC12CC3CC(CC(C3)C1)C2	-3.9%	-1.5%	-15%	-45%	-9.3%	4.35%
O=C(CCn1[nH]c(=O)c(Cl)c(Cl)c1=O)NOCCCc1ccccc1	0.3%	-21.7%	-8.5%	-7.95%	4.3%	-11.6%
Cc1c(C)c(C)c(CNNC(=S)Nc2cccc(Cl)c2)c(C)c1C	-6.35%	5.7%	-1.35%	-3.45%	-3.5%	21.1%
CN(c1ccccc1)c1cc2nc3ccccc3nc2cc1O	15.3%	17.4%	4.3%	14.3%	2%	-1.6%
O=C(N/N=C/C=C/c1ccccc1)c1ccccc1O	-1.8%	43%	56.2%	-31.7%	43.4%	29.6%
c1cc[n+](CC[n+]2ccccn2)nc1	11.7%	22%	7.65%	16.4%	45.6%	46.1%
CC(=O)O[C@H]1CC[C@]2(C)C3CC[C@]4(C)C([C@H](C)CCCC(C)C)CCC4[C@]3(/C=N/O)n3c(=O)n(-c4ccccc4)c(=O)n3[C@]2(/C=N\O)C1 (stereo partly drawn)	28%	35.2%	28.8%	9.7%	38.9%	45.4%
O=C(O)C(=Cc1ccc(-c2ccc([N+](=O)[O-])cc2)o1)C(=O)O	6.95%	0.7%	-12.8%	29.9%	15.8%	12.4%
CCCc1cc(=O)oc2c(C=O)c(O)cc(O)c12	37.9%	24.7%	20.6%	9.6%	19.7%	46.5%
COc1cc2c[n+](C)c(-c3ccc(Cl)c(Cl)c3)c(OC)c2cc1OC	56.1%	8.15%	41.5%	31.4%	14.9%	41.5%
O=Cc1cc(C=O)c2ccc(=O)[nH]c2n1	4.75%	0.5%	-8.55%	0.65%	-1.25%	-3.5%
NC(=O)CSc1ccccc1	8%	2.1%	9.8%	10.1%	-4.5%	-8.6%
CCOC1NC(=O)c2ccccc21 (stereo not drawn)	22.1%	6.15%	5.85%	22.2%	19.1%	12.8%
O=C(Oc1ccc([N+](=O)[O-])cc1)C(CSC(c1ccccc1)(c1ccccc1)c1ccccc1)NC(c1ccccc1)(c1ccccc1)c1ccccc1 (stereo not drawn)	-3.05%	20.9%	6.5%	-19.8%	-3.6%	23.9%
C/C=C1\CN2CCc3c([nH]c4ccccc34)C2CC1CC(=O)N(C)C (stereo not drawn)	0.9%	-7.75%	-20.6%	-1%	1.6%	-5.95%
CCCC(=O)NC(Nc1ccc(S(=O)(=O)Nc2nc(C)cc(C)n2)cc1)(C(F)(F)F)C(F)(F)F	-21.6%	-37.9%	-21.1%	13.2%	-3.7%	-21.4%
